Screening results from PubChem BioAssay.
TGFb inhibitor: TGF-b pathway inhibition | Potency, µM (highest dose often 46.1 µM), inactives show at the highest dose activity, negative = inhibition, most hits filed as inhibitors | 1.2% of 410,000 active | HepG2 CAGA-GFP TGF-b/SMAD3 reporter, GFP fluorescence, 18 h; TGF-beta stimulated, 500 pg/mL final; further: on the % scale 0 is the no-effect control and ±100 the full control effect; nearly all actives have a fitted effect of over 65% in size
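HEPG2 CAGA-GFP reporter cells (1000/well, DMEM with 1% FBS) received compounds, then recombinant TGF-beta at 500 pg/mL final for 18 hours at 37 degrees C. Per-cell GFP summed per well was normalised to unstimulated and stimulated DMSO controls before curve fitting.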
HepG2 tox-1: HepG2 cytotoxicity, counter-screen for TGF-b inhibitors; 0.76% of 410,000 active; Potency, µM (titrated, usually from 46.1 µM), for inactives: at the highest dose activity change, negative = cytotoxicity, actives largely listed as cytotoxic; HepG2 CAGA-GFP viability, ATP luminescence, 18 h; AID 588856
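HepG2 CAGA-GFP cells (1000/well, DMEM with 1% FBS) received compound, then TGF-beta at 500 pg/mL final, and were incubated 18 hours at 37 degrees C. Viability was read by CellTiter-Glo luminescence. Media-only wells were set as complete cell-killing and DMSO as no toxicity.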
TDP1 cell noCPT: qHTS for Inhibitors of human tyrosyl-DNA phosphodiesterase 1 (TDP1): qHTS in cells in absence of CPT | 15% of 420,000 active | AID 686978, 2013 | DT40 Tdp1-/- hTDP1 cells, no CPT, ATP luminescence, 48 h | Potency, µM (doses to about 46.2 µM), without a hit: top-dose activity change, negative = growth inhibition, usual class: inhibitors; further: on the % scale 0 is the no-effect control and ±100 the full control effect; nearly all actives have a fitted effect of over 55% in size
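Chicken DT40 Tdp1-/- cells complemented with human TDP1, screened without camptothecin (DMSO vehicle only), 400 cells/well. Compounds pin-transferred, cells incubated at 37 °C for at least 48 hr. Growth read as ATP-dependent luminescence (CellTiter-Glo, 30 min at RT).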
ATXN2 expr inh: ATXN2 expression inhibition; HEK-293 ATXN2-luciferase reporter, luminescence, 24 h; Potency, µM (highest dose often 57 µM), without a hit: top-dose activity change, negative = inhibition, actives largely listed as inhibitors; 0.72% of 360,000 active; AID 1745845; further: on the % scale 0 is the no-effect control and ±100 the full control effect; nearly all actives have a fitted effect of over 55% in size
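qHTS (up to 57 uM final) was run with 24 h compound exposure of reporter cells at 37 °C. Each well was multiplexed: SteadyGlo luminescence measured ATXN2-luciferase expression after a fluorogenic Gly-Phe-AFC viability readout (25 uM final).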
S2 tox: reduces viability in counter-screen for ATXN expression inhibitors. 0.49% of 400,000 active. Potency, µM (series often up to 56.7 µM), actives largely listed as cytotoxic. S2 cells (HEK-293 line with an ATXN2-luciferase reporter) viability, CellTiter-Fluor protease fluorescence, 24 h. AID 651635; further: nearly all actives have a fitted effect of over 40% in size
DT40 TDP1 CPT: DT40-hTDP1 cell growth loss with CPT | Potency, µM (top dose mostly 46.2 µM), without a hit: top-dose activity change, negative = growth inhibition, most hits filed as inhibitors | AID 686979 | 12% of 420,000 active | chicken DT40 Tdp1-/-;hTDP1 cells + 20 nM CPT, ATP luminescence, 48 h; further: on the % scale 0 is the no-effect control and ±100 the full control effect; nearly all actives have a fitted effect of over 55% in size
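Cell growth measured by CellTiter-Glo luminescence after a minimum 48 h, 37 C compound exposure with 20 nM CPT in Tdp1-knockout DT40 cells stably expressing hTDP1, seeded 400/well; qHTS titration format.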
TGFb CAGA inh: TGF-b pathway inhibition, cherry-pick retest. 63% of 1,600 active. HepG2 CAGA-GFP TGF-b reporter, GFP fluorescence, 18 h; cells stimulated with TGF-beta, 500 pg/mL. Potency, µM (series often up to 46.1 µM), inactives show at the top dose activity, negative = inhibition, most hits filed as inhibitors. shares compounds with TGFb inhibitor. AID 720534; further: on the % scale 0 is the no-effect control and ±100 the full control effect; nearly all actives have a fitted effect of over 65% in size
HepG2 tox-2: counter-screen for TGF-b inhibitors: cytotoxicity in HepG2 cells; AID 720535; HepG2 CAGA-GFP viability, ATP luminescence, 18 h; cells stimulated with TGF-beta, 500 pg/mL; shares compounds with TGFb inhibitor; Potency, µM (highest dose often 46.1 µM), for inactives: top-dose activity, negative = cytotoxicity, most hits filed as inhibitors; 27% of 1,600 active; further: on the % scale 0 is the no-effect control and ±100 the full control effect; nearly all actives have a fitted effect of over 70% in size
CCL64 TGFb inh: TGF-b inhibition, CCL64 orthogonal assay; shares compounds with TGFb inhibitor; CCL64 CAGA-GFP reporter, TGF-b stimulated, GFP fluorescence, 18 h; Potency, µM (highest dose often 46.1 µM), for inactives: at the highest dose activity, negative = inhibition, most hits filed as inhibitors; 41% of 1,600 active; AID 720536; further: nearly all actives have a fitted effect of over 65% in size
COP TGFb inh: TGF-b inhibition validated with COP promoter; shares compounds with TGFb inhibitor; HepG2 COP-GFP TGF-b reporter, GFP fluorescence, 18 h; cells stimulated by added recombinant TGF-beta; Potency, µM (highest dose often 46.1 µM), for the others: at the highest dose activity, negative = inhibition, actives largely listed as inhibitors; 3% of 1,600 active; AID 720537; further: nearly all actives have a fitted effect of over 70% in size
Starred values were filed as active, the others as inactive; i = inactive; ? = inconclusive; / = no result given. Sampled rows, rich in hits. Any-hit rate of the full collection: about 17%. The call rests on the fitted dose curve; in most records, active means well fitted curve in the direction sought with a large enough effect; inconclusive means small, poorly fitted or top-dose-only effect, or another doubt; inactive means no such curve, though single readings can be large; an effect the other way counts as inactive or inconclusive. Potency means the concentration at half of the fitted maximal effect.

SMILES	TGFb inhibitor	HepG2 tox-1	TDP1 cell noCPT	ATXN2 expr inh	S2 tox	DT40 TDP1 CPT	TGFb CAGA inh	HepG2 tox-2	CCL64 TGFb inh	COP TGFb inh
O=C(Oc1c(CN2CCOCC2)cc(Cl)c2cccnc12)c1cccs1	7.08µM*	-62.1%	4.61µM*	?	?	4.11µM*	?	?	16.4µM*	14.4%
O=Cc1cn(CC(=O)Nc2ccc3c(c2)OCO3)c2ccccc12	7.08µM*	-25.0%	16.4µM*	-37.2%	?	?	8.2µM*	3.26µM*	15.2%	34.1%
CCOc1ccc(CN(C)C(=O)CNC(=O)c2sc3ccccc3c2Cl)cc1	14.9%	6.8%	?	/	i	-20.2%	/	/	/	/
Cc1cc(C)nc(-n2nc(C)cc2NC(=O)CN2CCC(C)CC2)n1	15.8µM*	-18.3%	5.8µM*	-3.9%	i	5.17µM*	?	-16.6%	-11.7%	-20.5%
CC(C)(C)n1ncc2c(=O)n(Cc3ccc(F)c(F)c3F)cnc21	3.5%	-28.2%	/	/	/	/	/	/	/	/
CC(=O)C(C(c1ccccc1)N1CCCc2ccccc21)N1CCOCC1 (centres undefined)	5.2%	-1.8%	?	?	?	?	/	/	/	/
COc1cc(OC)cc(C(=O)NCCCCCCNC(=O)c2cc(OC)cc(OC)c2)c1	-81.0%	-30.5%	-19.9%	3.2%	i	-20.4%	-11.7%	-7.1%	5.6%	2.9%
O=C(C[C@@H]1C[C@@H]2c3cc(NC(=O)C4CCOCC4)ccc3O[C@@H]2[C@H](CO)O1)NCc1ccccn1	8.2%	16.1%	-13.5%	-2.8%	i	-1.9%	/	/	/	/
CCN(CC)S(=O)(=O)c1cccc(NC(=O)c2ccc(-n3nc(C)cc3C)cc2)c1	7.94µM*	-1.5%	23.1µM*	?	?	?	?	-17.9%	-0.9%	-9.1%
C=CCOc1ccc(C(=O)N(Cc2ccc(N(C)C)cc2)C2CCS(=O)(=O)C2)cc1 (centres undefined)	-27.3%	-8.8%	-0.2%	-2.7%	i	-7.7%	/	/	/	/
COc1ccc(CN2CCNC(=O)C2CC(=O)NCCSc2nccn2C)c(OC)c1 (centres undefined)	-7.1%	-2.9%	4.5%	-13.1%	i	15.0%	/	/	/	/
COc1ccc(OC(=O)c2cn(-c3cccc(OC)c3)c(=O)c3ccccc23)cc1	6.5%	-6.9%	?	/	/	?	/	/	/	/
COc1cc(OC)c(OC)cc1CNc1cc(C)ccc1OC	?	-22.4%	?	-29.6%	i	?	6.51µM*	-14.1%	-16.9%	-0.1%
Cc1ccc(NC(=O)c2cc(S(=O)(=O)N(C)C)ccc2N2CCCC2)cc1F	10µM*	-1.4%	2.7%	-0.2%	i	0.8%	13µM*	-15.0%	18.4µM*	-10.6%
COc1ccc(Cl)cc1Cn1c(C)c(C(=O)NCc2ccc(F)cc2)sc1=O	14.1µM*	1.9%	?	-37.6%	i	?	?	-21.1%	?	6.9%
Clc1ccc(-c2cn(-c3nc4ccccc4s3)nn2)cc1	/	/	6.2%	37.4%	i	3.5%	/	/	/	/
CCNS(=O)(=O)c1ccc(CCC(=O)N2CCN(C(=O)OCC)CC2)cc1	-5.9%	-2.3%	-13.6%	/	i	-5.3%	/	/	/	/
CC(C)C[C@H]1CN([C@@H](CC(C)C)CN2CCCC2CN2C(=S)NC[C@@H]2Cc2ccc(O)cc2)C(=S)N1CC1CCCCC1 (some centres undefined)	?	-28.2%	?	-3.1%	i	?	/	/	/	/
CCCc1nnc(NC(=O)C(CC)OC(=O)c2cc(C)nc3ccccc23)s1 (centres undefined)	?	5.2%	?	4.6%	i	-27.4%	?	1.4%	7.8%	4.6%
NC(=O)CNC1CC(=O)N(CCc2ccccc2)C1=O (centres undefined)	4.5%	-7.3%	-3.5%	3.2%	i	-3.0%	/	/	/	/
NC(=O)[C@H]1CC2(CC(c3cccc(NC(=O)COc4ccc(Cl)cc4)c3)=NO2)CN1C(=O)c1ccc(Cl)cc1 (some centres undefined)	17.8µM*	-3.6%	?	?	?	18.4µM*	18.4µM*	-29.4%	18.4µM*	22.2%
CC(NC(=O)c1ccco1)c1ccc(-n2ccnc2)cc1 (centres undefined)	0.9%	1.0%	?	9.2%	i	-12.3%	/	/	/	/
Cc1ncc(CN2CCCC(CCC(=O)NCc3ccc(F)c(F)c3)C2)s1 (centres undefined)	15.9%	-0.9%	-24.4%	-7.0%	i	-27.1%	/	/	/	/
Cc1cc(S(=O)(=O)c2ccc(Cl)cc2)nc(S(=O)(=O)c2ccc(Cl)cc2)c1C#N	7.08µM*	-118.5%	0.651µM*	/	0.794µM*	0.651µM*	5.8µM*	18.4µM*	1.84µM*	18.4µM*
CCOc1ccc(C(=O)c2cc([N+](=O)[O-])ccc2N2CCOCC2)cc1	1.12µM*	-32.0%	0.164µM*	4.7%	i	0.13µM*	?	-3.2%	0.731µM*	0.9%
